In PubChem BioAssay (NCATS) one finds Potency and activity change, negative = inhibition data, which are given here for 26 molecules.

The experiment can be described thus: KB-8-5-11 P-gp reporter qHTS against the NCATS DSHEA and TCM libraries (AID 1919977). Summed up: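 P-gp-overexpressing KB-8-5-11 cells (500/well) were plated in colchicine-free DMEM with 10% FBS, attached ~4 h, then exposed to substance titrations for ~72 h at 37C. Viability was read by CellTiter-Glo luminescence.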
Background: qHTS replaces the single test concentration by a dilution series.

Molecules are shown by their SMILES. Results filed as inconclusive are left out. Where a call stands in place of a potency, no number is given. Values without a mark were called inactive. Active and inactive are the calls of the source. Calls follow the shape of the dose curve; as a rule, active = well fitted curve in the direction sought with a large enough effect; inconclusive = small, poorly fitted or top-dose-only effect, or another doubt; inactive = no such curve, though single readings can be large or run the other way.

`CC(C)=CCC[C@](C)(O[C@@H]1O[C@H](CO)[C@@H](O)[C@H](O)[C@H]1O)[C@H]1CC[C@]2(C)[C@@H]1[C@H](O)C[C@@H]1[C@@]3(C)CC[C@H](O)C(C)(C)[C@@H]3[C@@H](O[C@@H]3O[C@H](CO)[C@@H](O)[C@H](O)[C@H]3O)C[C@]12C`: the Potency entry was “inactive”.
Same read-out and setting: the entry for `COc1ccc2ccc(=O)oc2c1` is “inactive”; for `CCCCCCCCC/C=C/C(=O)CCc1ccc(O)c(OC)c1` it is “inactive”.
On the same count and under the same terms, for `O=C(OCC1=C[C@@H](O)[C@@H]2C=CO[C@@H](O[C@@H]3O[C@H](CO)[C@@H](O)[C@H](O)[C@H]3O)[C@H]12)c1ccc(O)cc1` the value was “inactive”; for `CC(C)(O)[C@@H]1CC[C@](C)([C@@H]2[C@H](O)C[C@]3(C)C4C[C@@H](O[C@H]5O[C@@H](CO)[C@H](O)[C@@H](O)[C@@H]5O)C5C(C)(C)[C@H](O[C@H]6OC[C@H](O)[C@@H](O)[C@@H]6O)CC[C@]56CC46CC[C@@]23C)O1` (stereo partly specified), “inactive”.
For the molecule `COc1ccc(/C=C/c2cc(OC)cc(=O)o2)cc1`, the Potency entry was “inactive”.
On to `O=c1cc(-c2ccc(O)cc2)oc2cc(O[C@@H]3O[C@H](CO)[C@@H](O)[C@H](O)[C@H]3O[C@@H]3OC[C@](O)(CO)[C@H]3O)cc(O)c12`, for which the Potency entry was “inactive”.
Still for that read-out and setting: for `CCCCCCCCCCCCCCCCCCCCCC(=O)O` the value was “inactive”; for `O=S(=O)(O)O`, “inactive”.
Take `O=C(/C=C/c1ccc(O)c(O)c1)O[C@@H]1CC(C(=O)O)=C[C@@H](O)[C@H]1O`: the Potency entry was “inactive”.
Still for that read-out and setting: the entry for `CCCCCCCC/C=C\CCCCCCCCCCCCCC(=O)O` is “inactive”; for `CCCCCCCCC[C@@H](O)CC(=O)CCc1ccc(O)c(OC)c1` it is “inactive”; for `O=c1cc(-c2ccc(O)c(O)c2)oc2cc(O[C@@H]3O[C@@H](CO)[C@@H](O)[C@@H](O)[C@H]3O)cc(O)c12` it is “inactive”.
Turning to `Oc1cc(O)c2c(c1)O[C@@H](c1cc(O)c(O)c(O)c1)[C@H](O)C2`, the Potency result was “inactive”.
For the molecule `C=C[C@](C)(O)CCC=C(C)C`, the Potency result is “inactive”.
On the same count and under the same terms, the entry for `C[C@@H]1CC[C@]2(C)CC[C@]3(C)C(=CC(=O)C4[C@@]5(C)CC[C@@H](O)[C@](C)(C(=O)O)C5CC[C@]43C)C2[C@H]1C` (stereo partly specified) is “inactive”.
Still for that read-out and setting: for `O=Cc1ccccc1O` the value was “inactive”; for `Cc1ccc(C(C)C)cc1`, “inactive”; for `CC[C@H](CC[C@@H](C)[C@H]1CCC2C3CCC4C[C@@H](O)CC[C@]4(C)C3CC[C@@]21C)C(C)C` (stereo partly specified), “inactive”.
Still for that read-out and setting: the entry for `Oc1cccc(O)c1O` is “inactive”; for `CC(C)(O)[C@@H]1CC[C@](C)([C@H]2[C@@H](O)C[C@@]3(C)[C@@H]4C[C@H](O)[C@H]5C(C)(C)[C@@H](O[C@@H]6OC[C@@H](O)[C@H](O)[C@H]6O[C@@H]6O[C@H](CO)[C@@H](O)[C@H](O)[C@H]6O)CC[C@@]56C[C@@]46CC[C@]23C)O1` it is “inactive”; for `CCCCCCC/C=C/C(=O)CCc1ccc(O)c(OC)c1` it is “inactive”.
As to `C=C(C)C1CC=C(C)C(O)C1` (stereo unspecified), the Potency result is “inactive”.
For the molecule `CC(C)=CCC[C@](C)(O[C@@H]1O[C@H](CO[C@@H]2O[C@H](CO)[C@@H](O)[C@H](O)[C@H]2O)[C@@H](O)[C@H](O)[C@H]1O)C1CC[C@]2(C)[C@@H]1[C@H](O)CC1[C@@]3(C)CC[C@H](O[C@@H]4O[C@H](CO)[C@@H](O)[C@H](O)[C@H]4O[C@@H]4O[C@H](CO)[C@@H](O)[C@H](O)[C@H]4O)C(C)(C)[C@@H]3CC[C@]12C` (stereo partly specified), the activity change, negative = inhibition was 14.6% [at 5.42 µM].
`O[C@@H]1[C@@H](O)[C@H](OC/C=C/c2ccccc2)O[C@H](CO[C@@H]2OC[C@H](O)[C@H](O)[C@H]2O)[C@H]1O`: the Potency result is “inactive”.
The same measure, in the same setting: for `CC1=C2[C@H](/C=C(\C)C(=O)O)CC[C@@H](C)[C@H]2CC1` the value was “inactive”.
